# Inconclusive results are not listed. Entries that show only a call come without a potency. Activity calls are given as the source filed them. Unless noted, calls come from the whole dose curve; as a rule, active = well fitted curve in the direction sought with a large enough effect in the repeat runs; inconclusive = weak or mixed curves; inactive = no such curve, though single readings can be large; an effect the other way counts as inactive or inconclusive. Non-standard residues stand in square brackets, D forms with d. Residues, ends and D or L forms follow the SMILES beside them. pGlu = O=C1CC[C@@H](C(=O)O)N1
# What was measured:
# [1] = qHTS assay to test for compound auto fluorescence at 535 nm (green) in HEK293 cells (AID 720680); settings: green autofluorescence 485/535 nm; series mostly up to 46 µM
# [2] = qHTS assay to test for compound auto fluorescence at 460 nm (blue) in HEK293 cell free culture (AID 720681); settings: cell-free medium, autofluorescence 405/460 nm (blue); series mostly up to 46 µM
# Summary of the method: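 Blue fluorescence (Ex 405/Em 460 nm, triamterene-equivalent) was read immediately after pin transfer of compound or DMSO into medium (DMEM, 10% FBS) without cells.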
# [3] = qHTS assay to test for compound auto fluorescence at 535 nm (green) in HEK293 cell free culture (AID 720682); settings: cell-free medium, green autofluorescence 485/535 nm; series mostly up to 46 µM
# Summary of the method: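 Green-label autofluorescence (485 nm excitation, 535 nm emission) measured on compound added to cell-free culture medium (DMEM, 10% FBS). Output is expressed relative to fluorescein.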
# [4] = qHTS assay to test for compound auto fluorescence at 590 nm (red) in HEK293 cell free culture (AID 720683); settings: cell-free medium autofluorescence, Ex540/Em590 red; series mostly up to 46 µM
# Summary of the method: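 Red-channel autofluorescence of compounds in culture medium (DMEM, 10% FBS), no cells, measured at 540/590 nm. Rose Bengal sodium is the reference fluorophore for equivalence.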
# [5] = qHTS assay to test for compound auto fluorescence at 590 nm (red) in HepG2 cell free culture (AID 720684); settings: cell-free medium autofluorescence, red 540/590 nm; series mostly up to 46 µM
# Summary of the method: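 No cells present: MEM + 10% FBS only. Compound pinned in, red label read (540/590 nm). Activity = fluorescence equivalent to Rose Bengal sodium.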
# [6] = qHTS assay to test for compound auto fluorescence at 460 nm (blue) in HepG2 cell free culture (AID 720685); settings: Cell-free culture medium, blue autofluorescence 405/460 nm; series mostly up to 46 µM
# Summary of the method: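 Cell-free plates of MEM plus 10% FBS received 23 nL compound or DMSO vehicle; blue-channel (405/460 nm) intensity scored against triamterene as reference fluorophore.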
# [7] = qHTS assay to test for compound auto fluorescence at 535 nm (green) in HepG2 cell free culture (AID 720686); settings: Cell-free medium, green autofluorescence 485/535 nm; series mostly up to 46 µM
# [8] = qHTS assay to test for compound auto fluorescence at 460 nm (blue) in HepG2 cells (AID 720687); settings: autofluorescence 405/460 nm, 1 h; series mostly up to 46 µM
# Summary of the method: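 Blue-channel autofluorescence (Ex/Em 405/460 nm, triamterene-equivalent) was measured after 1 hr compound exposure at 37 C, 5% CO2. Cells were HepG2, plated overnight at 37 C in MEM plus 10% FBS.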
# [9] = qHTS assay to identify small molecule antagonists of the glucocorticoid receptor (GR) signaling pathway - cell viability counter screen (AID 720693); settings: GR-bla HeLa viability, CellTiter-Glo luminescence, 18 h, with 5 nM dexamethasone present; series mostly up to 58.5 µM; note: nearly all actives have a fitted effect of over 55% in size; note: potency is the fitted concentration of half-maximal effect
# [10] = qHTS assay for identifying genotoxic compounds that show differential cytotoxicity against isogenic chicken DT40 cell lines with known DNA damage response pathways - wild type cell line (AID 743012); settings: DT40 wild type chicken cells viability, CellTiter-Glo, 40 h; series mostly up to 68.4 µM; note: nearly all actives have a fitted effect of over 60% in size; note: potency is the fitted concentration of half-maximal effect
# Summary of the method: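 Viability by ATP luminescence (CellTiter-Glo, 30 min RT) after 40 h compound treatment at 37 C/5% CO2, using 300 parental DNA repair-proficient DT40 cells per well.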
# [11] = qHTS assay for identifying genotoxic compounds that show differential cytotoxicity against isogenic chicken DT40 cell lines with known DNA damage response pathways - Rev3 mutant cell line (AID 743014); settings: chicken DT40 Rev3-/- viability, CellTiter-Glo, 40 h; series mostly up to 68.4 µM; note: nearly all actives have a fitted effect of over 55% in size; note: potency is the fitted concentration of half-maximal effect
# [12] = qHTS assay for identifying genotoxic compounds that show differential cytotoxicity against isogenic chicken DT40 cell lines with known DNA damage response pathways - Rad54/Ku70 mutant cell line (AID 743015); settings: DT40 Rad54/Ku70 mutant viability, CellTiter-Glo, 40 h; series mostly up to 66.8 µM; note: nearly all actives have a fitted effect of over 60% in size; note: potency is the fitted concentration of half-maximal effect
# [13] = qHTS assay to identify small molecule antagonists of the androgen receptor (AR) signaling pathway - cell viability counter screen (AID 743033; note: nearly all actives have a fitted effect of over 45% in size); settings: AR-bla HEK293 viability, CellTiter-Glo luminescence, 16 h; series mostly up to 58.5 µM
# [14] = qHTS assay to identify small molecule antagonists of the androgen receptor (AR) signaling pathway using the MDA cell line - cell viability counter screen (AID 743041; note: nearly all actives have a fitted effect of over 45% in size; note: potency is the fitted concentration of half-maximal effect); settings: MDA-kb2 viability, CellTiter-Fluor, 16 h, cells co-treated with R1881 androgen agonist; series mostly up to 70.3 µM
# Summary of the method: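 Using the breast carcinoma line MDA-kb2 AR-luc, test chemicals were co-incubated with R1881 for 16 h; CellTiter-Fluor reagent, added at 15.5 h, provided a fluorescence measure of live cells.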
# [15] = molecular target: Androgen receptor (Homo sapiens) (UniProt P10275); assay: qHTS assay to identify small molecule agonists of the androgen receptor (AR) signaling pathway using the MDA cell line (AID 743040; note: nearly all actives have a fitted effect of over 20% in size); settings: MDA-kb2 AR-luc cells, MMTV luciferase, 16 h; series mostly up to 70.3 µM
# Androgen receptor (Homo sapiens), sequence (P10275 whole entry, looked up): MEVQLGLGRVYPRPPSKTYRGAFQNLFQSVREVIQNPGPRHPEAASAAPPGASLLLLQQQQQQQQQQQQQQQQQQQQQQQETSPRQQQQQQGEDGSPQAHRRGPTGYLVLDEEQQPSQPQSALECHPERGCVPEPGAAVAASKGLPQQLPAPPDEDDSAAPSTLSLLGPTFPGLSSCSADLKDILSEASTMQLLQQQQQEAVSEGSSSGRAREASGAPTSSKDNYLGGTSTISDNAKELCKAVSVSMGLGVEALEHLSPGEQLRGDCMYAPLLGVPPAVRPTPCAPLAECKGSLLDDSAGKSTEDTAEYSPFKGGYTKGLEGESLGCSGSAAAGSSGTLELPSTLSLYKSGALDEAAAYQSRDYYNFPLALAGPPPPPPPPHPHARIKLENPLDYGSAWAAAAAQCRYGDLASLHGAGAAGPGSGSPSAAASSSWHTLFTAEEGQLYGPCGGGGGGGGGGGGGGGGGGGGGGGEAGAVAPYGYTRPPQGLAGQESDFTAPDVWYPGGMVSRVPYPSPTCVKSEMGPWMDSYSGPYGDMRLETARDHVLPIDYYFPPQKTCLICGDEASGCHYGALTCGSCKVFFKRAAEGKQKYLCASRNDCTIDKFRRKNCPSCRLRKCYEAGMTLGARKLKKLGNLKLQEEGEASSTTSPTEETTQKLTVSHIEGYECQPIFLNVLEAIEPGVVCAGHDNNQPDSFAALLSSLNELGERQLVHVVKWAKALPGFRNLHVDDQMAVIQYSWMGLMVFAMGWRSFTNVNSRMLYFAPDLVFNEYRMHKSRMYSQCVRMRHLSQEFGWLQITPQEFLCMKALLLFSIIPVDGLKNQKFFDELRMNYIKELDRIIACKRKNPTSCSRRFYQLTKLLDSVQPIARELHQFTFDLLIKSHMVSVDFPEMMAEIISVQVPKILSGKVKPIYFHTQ
# Summary of the method: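 Stable MMTV-luciferase reporter in MDA-kb2 cells; note the promoter carries GR as well as AR response elements. 16 h compound treatment, 37C, 0% CO2; ONE-Glo luminescence endpoint.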
# [16] = molecular target: Androgen receptor (Homo sapiens) (UniProt P10275); assay: qHTS assay to identify small molecule antagonists of the androgen receptor (AR) signaling pathway (AID 743035; active = well fitted inhibition curve with a large enough effect in the signal ratio in the repeat runs, not every such curve was filed as active; the % refers to the signal ratio; note: potency is the fitted concentration of half-maximal effect); settings: HEK293 AR-UAS-bla, R1881-stimulated, beta-lactamase FRET, 16 h; series mostly up to 58.5 µM
# Summary of the method: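 Antagonist mode: AR-bla HEK293 cells co-treated with test compounds and agonist R1881 for 16 h at 37C, 5% CO2. Beta-lactamase activity read as FRET fluorescence after 2 h room-temperature substrate loading.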
# [17] = molecular target: Androgen receptor (Homo sapiens) (UniProt P10275); assay: qHTS assay to identify small molecule agonists of the androgen receptor (AR) signaling pathway (AID 743036; active = well fitted activation curve with a large enough effect in the signal ratio in the repeat runs, with a control signal flat, not every such curve was filed as active; the % refers to the signal ratio); settings: HEK293 AR-UAS-bla GripTite, beta-lactamase FRET ratio, 16 h; series mostly up to 62.4 µM
# Summary of the method: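 AR-UAS-bla HEK293 cells, plated 4 h before dosing, were treated with compound for 16 h at 37C. beta-Lactamase reporter read after 2 h with LiveBLAzer B/G FRET substrate at room temperature.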
SMILES,Potency [1],Potency [2],Potency [3],Potency [4],Potency [5],outcome [6],Potency [7],outcome [8],Potency [9],Potency [10],Potency [11],Potency [12],Potency [13],Potency [14],Potency [15],Potency [16],Potency [17]
CC(O)CN(C)C (stereo not drawn),inactive,inactive,inactive,inactive,inactive,inactive,inactive,inactive,inactive,inactive,inactive,inactive,inactive,inactive,–,–,–
CCC(Oc1ccccc1)C(=O)N[C@@H]1C(=O)N2[C@@H]1SC(C)(C)[C@@H]2C(=O)O (stereo partly drawn),inactive,inactive,inactive,inactive,inactive,inactive,inactive,inactive,inactive,inactive,–,inactive,inactive,inactive,–,–,–
CC(C)(C)CC(C)(C)c1cc(Cc2cc(C(C)(C)CC(C)(C)C)cc(-n3nc4ccccc4n3)c2O)c(O)c(-n2nc3ccccc3n2)c1,inactive,inactive,inactive,inactive,inactive,inactive,inactive,inactive,inactive,inactive,inactive,inactive,–,inactive,–,–,–
CO[C@H]1C=CO[C@@]2(C)Oc3c(C)c(O)c4c(O)c(c5c(nc6cc(C)ccn65)c4c3C2=O)NC(=O)/C(C)=C\C=C[C@H](C)[C@H](O)[C@@H](C)[C@@H](O)[C@@H](C)[C@H](OC(C)=O)[C@@H]1C,inactive,inactive,inactive,inactive,inactive,inactive,inactive,inactive,inactive,26.6 µM (active),23.7 µM (active),29.8 µM (active),–,inactive,–,–,–
C=C(NC(=O)C(=C)NC(=O)c1csc(C2=N[C@@H]3c4csc(n4)[C@H]4NC(=O)c5csc(n5)[C@H]([C@](C)(O)[C@@H](C)O)NC(=O)[C@H]5CSC(=N5)C(=CC)NC(=O)C([C@@H](C)O)NC(=O)c5csc(n5)[C@]3(CC2)NC(=O)[C@H](C)NC(=O)C(=C)NC(=O)[C@H](C)NC(=O)C([C@@H](C)CC)NC2C=Cc3c([C@H](C)O)cc(nc3C2O)C(=O)O[C@@H]4C)n1)C(N)=O (stereo partly drawn),inactive,inactive,inactive,inactive,inactive,inactive,inactive,inactive,inactive,2.54 µM (active),3.2 µM (active),4.03 µM (active),–,–,inactive,–,–
CN(C)C=Nc1c(I)cc(I)c(CCC(=O)O)c1I,inactive,inactive,inactive,inactive,inactive,inactive,inactive,inactive,inactive,inactive,–,inactive,inactive,inactive,–,–,–
CC[C@H](C)[C@H](NC(=O)[C@H](Cc1ccccc1)NC(=O)[C@H](C)NC(=O)[C@H](CC(=O)O)NC(=O)[C@H](CCCCN)NC(=O)[C@H](CO)NC(=O)[C@@H]1CCCN1C(=O)[C@@H]1CCC(=O)N1)C(=O)NCC(=O)N[C@@H](CC(C)C)C(=O)N[C@@H](CCSC)C(N)=O ([pGlu]PSKDAFIGLM-NH2),inactive,inactive,inactive,inactive,inactive,inactive,inactive,inactive,inactive,inactive,–,inactive,inactive,inactive,–,–,–
CNC(C)CCC=C(C)C (stereo not drawn),inactive,inactive,inactive,inactive,inactive,inactive,inactive,inactive,inactive,23.7 µM (active),29.8 µM (active),–,inactive,inactive,–,–,–
COc1ccc(C[C@H](N)C(=O)N[C@H]2[C@@H](O)[C@H](n3cnc4c(N(C)C)ncnc43)O[C@@H]2CO)cc1,inactive,inactive,inactive,inactive,inactive,inactive,inactive,inactive,4.77 µM (active),0.841 µM (active),0.75 µM (active),inactive,–,7.5 µM (active),–,–,–
Cc1cc(O)c2c(c1)O[C@@]1(C)CC[C@H]3C(C)(C)CCCC34CO[C@@H]2[C@H]41 (stereo partly drawn),inactive,inactive,inactive,inactive,inactive,inactive,inactive,inactive,23.9 µM (active),13.3 µM (active),10.6 µM (active),13.3 µM (active),–,–,inactive,23.9 µM (active),inactive

# From PubChem BioAssay (Tox21)
